{
  "source": "PubChem BioAssay (NCATS)",
  "note": "Results filed as inconclusive are left out. Unmarked numbers belong to inactive results. Activity calls are given as the source filed them. Calls follow the shape of the dose curve; as a rule, active = well fitted inhibition curve with a large enough effect; inconclusive = small, poorly fitted or top-dose-only effect; inactive = flat fitted curve, though single readings scatter. % is scaled to controls: 0 for no effect and ±100 for the full control effect; potency is read from the fitted curve at half-maximal effect.",
  "data": [
    {"tested_on": "CRL-7250", "experiment": "Cytotoxic Profiling of Annotated Libraries Using Quantitative High-Throughput Screening (AID 1296008); also: nearly all actives have a fitted effect of over 60% in size", "details": "Five cell lines viability, CellTiter-Glo ATP luminescence, 48-72 h; max response: stronger effect = lower value", "how_it_was_run": "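Cells exposed to compounds for 48 or 72 hr at 37 degrees Celsius. Viability read as ATP-coupled luminescence with CellTiter-Glo after 10 min at room temperature.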", "units": {"max response": "%"}, "values": [
      {"smiles": "Cc1cc2c(c(=O)[nH]1)OC(C(O)CC(C)C)O2", "note": "(configuration not stated)", "max response": -20.7},
      {"smiles": "C=CC1C(OC2OC(CO)C(O)C(O)C2O)OC=C2C(=O)N3C(C(=O)O)Cc4c([nH]c5ccccc45)C3CC21", "note": "(configuration not stated)", "outcome": "inactive"},
      {"smiles": "CC(C(O)/C=C/C(C)(C)O)C1CCC2(C)C3C(=O)C=C4C(CCC(O)C4(C)C)C3(C)CCC12C", "note": "(configuration not stated)", "max response": -0.192},
      {"smiles": "C[C@@H]1CC[C@]2(C(=O)OC3OC(CO)C(O)C(O)C3O)CC[C@]3(C)C(=CCC4[C@@]5(C)CC[C@H](O)[C@](C)(C(=O)O)C5CC[C@]43C)C2[C@]1(C)O", "note": "(some centres not stated)", "outcome": "inactive"},
      {"smiles": "C=C1C(=O)O[C@@H]2/C=C(\\C)C(=O)/C=C/[C@](C)(O)C[C@@H](OC(=O)C(C)C)[C@@H]12", "Potency": "4040 nM (active)"},
      {"smiles": "CCc1cc(CN2CC(C(=O)O)C2)sc1-c1noc(-c2ccc(Oc3ccccc3)cc2)n1", "max response": -28.8},
      {"smiles": "COc1ccc(-n2[nH]c(=O)c3[nH]c4cc(Cl)ccc4c(=O)c3c2=O)c(C)c1", "max response": 1.23},
      {"smiles": "CC(=O)OC1C(=O)C2(C)C(O)CC3OCC3(OC(C)=O)C2C(OC(=O)c2ccccc2)C2(O)CC(OC(=O)C(O)C(NC(=O)c3ccccc3)c3ccccc3)C(C)=C1C2(C)C", "note": "(configuration not stated)", "Potency": "58 nM (active)"},
      {"smiles": "COc1ccc(C2(O)c3ccccc3NC(=O)C2O)cc1", "note": "(configuration not stated)", "max response": 0.154},
      {"smiles": "COC(=O)CC1CC(c2ccc(O)cc2)=NO1", "note": "(configuration not stated)", "max response": -3.02},
      {"smiles": "CC(C)S(=O)(=O)NC[C@H](C)c1ccc(NC(=O)c2cc(F)cc(F)c2)cc1", "outcome": "inactive"},
      {"smiles": "Cc1cc(OCc2nnc(SC3CCCC3)n2-c2cccnc2)ccc1-c1ccc(S(C)(=O)=O)cc1", "Potency": "411 nM (active)"}
    ]}
  ]
}
